Reference: PubChem BioAssay (NCATS)
Results filed as inconclusive are left out. Activity calls are given as the source filed them. Calls come from the whole dose curve; as a rule, active = well fitted curve in the direction sought with a large enough effect; inconclusive = small, poorly fitted or top-dose-only effect, or another doubt; inactive = no such curve, though single readings can be large; an effect the other way counts as inactive or inconclusive.

Columns and labels:
[1] = test system: HEK293; assay: Cytotoxic Profiling of Annotated Libraries Using Quantitative High-Throughput Screening (AID 1296008); conditions: Five cell lines viability, CellTiter-Glo ATP luminescence, 48-72 h; max response: stronger effect = lower value; note: nearly all actives have a fitted effect of over 60% in size; note: potency is the fitted concentration of half-maximal effect; for max response: % is set by controls: 0 for no effect and ±100 for the full control effect
Procedure, shortened: (§1)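 Compounds were pin-transferred onto cells and incubated 48 or 72 hr at 37 degree Celsius, 95% humidity. CellTiter-Glo was added, plates sat 10 min at room temperature, then ATP-coupled luminescence was imaged as the viability read-out.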

[2] = test system: HaCat; assay: as above; conditions: Five cell lines viability, CellTiter-Glo ATP luminescence, 48-72 h; max response: stronger effect = lower value
Procedure, shortened: as §1

[3] = test system: NIH3T3; assay: as above; conditions: Five cell lines viability, CellTiter-Glo ATP luminescence, 48-72 h; max response: stronger effect = lower value
Procedure, shortened: as §1

[4] = test system: CAOV3; assay: Primary qHTS to identify gynecologic anti-cancer compounds using libraries of approved drugs and bioactive compounds (AID 1345084); conditions: Gynecologic cancer cell panel viability, ATPlite luminescence, 48 h; series mostly up to 57.5 µM; note: nearly all actives have a fitted effect of over 55% in size; note: potency is the fitted concentration of half-maximal effect
Procedure, shortened: (§2)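 Cell viability after 48 h drug treatment, ATPlite luminescence readout; five doses.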

[5] = test system: CASKI; assay: as above; conditions: Gynecologic cancer cell panel viability, ATPlite luminescence, 48 h; series mostly up to 57.5 µM
Procedure, shortened: as §2

[6] = test system: Es-2; assay: as above; conditions: Gynecologic cancer cell panel viability, ATPlite luminescence, 48 h; series mostly up to 57.5 µM
Procedure, shortened: as §2

[7] = test system: HeLa; assay: as above; conditions: Gynecologic cancer cell panel viability, ATPlite luminescence, 48 h; series mostly up to 57.5 µM
Procedure, shortened: as §2

[8] = test system: JEG-3; assay: as above; conditions: Gynecologic cancer cell panel viability, ATPlite luminescence, 48 h; series mostly up to 57.5 µM
Procedure, shortened: as §2

[9] = test system: C33A; assay: as above; conditions: Gynecologic cancer cell panel viability, ATPlite luminescence, 48 h; series mostly up to 57.5 µM
Procedure, shortened: as §2

[10] = test system: OV90; assay: as above; conditions: Gynecologic cancer cell panel viability, ATPlite luminescence, 48 h; series mostly up to 57.5 µM
Procedure, shortened: as §2

[11] = test system: HACAT; assay: qHTS assay to identify novel small-molecules to repurpose for Merkel cell carcinoma treatment (AID 1296009); conditions: MCC and control cell lines, CellTiter-Glo viability, 72 h; at 44.8 µM (top of the series) unless noted; note: nearly all actives have a fitted effect of over 60% in size
Procedure, shortened: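 qHTS format: cells treated with library compounds in DMSO across 8 (NPC) or 11 (MIPE) concentrations. Readout after 72 hr at 37 degree celsius was CellTiter-Glo luminescence.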

[12] = test system: Hek293T; assay: Primary qHTS to identify gynecologic anti-cancer compounds using libraries of approved drugs and bioactive compounds (AID 1345084); conditions: Gynecologic cancer cell panel viability, ATPlite luminescence, 48 h, control line for the selectivity index; series mostly up to 57.5 µM; note: nearly all actives have a fitted effect of over 55% in size; note: potency is the fitted concentration of half-maximal effect
Procedure, shortened: as §2

CC(C)S(=O)(=O)NC[C@@H]1CC(c2ccc(N3CCCC3)c(F)c2)=NO1
inactive: max response [2] -20.2% | max response [3] -14.9% | Potency [4] | Potency [5] | Potency [6] | Potency [7] | Potency [8]
active: Potency [1] 14.6 µM

CC(C)(C)c1ccc(NC(=O)N2CCN(c3ncccc3Cl)CC2)cc1
active: Potency [1] 11.6 µM
inactive: max response [2] 4.52% | Potency [4] | Potency [5] | Potency [6] | Potency [7] | Potency [8]

C=C(C)C(=O)OC1CC(CO)CCC/C(CO)=C/C2OC(=O)C(=C)C21 (stereo unspecified)
active: Potency [1] 7.18 µM
inactive: max response [2] 1.02% | Potency [9] | Potency [4] | Potency [5] | Potency [7] | Potency [8] | Potency [10]

CCCc1cc2c(N3CCN(C4=NCC(C)(C)S4)CC3)ncnc2s1
inactive: outcome [2] | outcome [11] | Potency [9] | Potency [4] | Potency [5] | Potency [6] | Potency [7] | Potency [8]
active: Potency [1] 5.8 µM

Cc1cc(-c2cnc(N)c3c(-c4ccc5scnc5c4)csc23)n(C)n1
active: Potency [1] 8.2 µM | Potency [3] 11.6 µM
inactive: max response [2] -13.1% | Potency [4] | Potency [5] | Potency [6] | Potency [7] | Potency [12] | Potency [8]

CN(c1ccc(NC(=O)Nc2ccccc2)cc1)S(=O)(=O)c1cnn(-c2ccc(F)cc2)c1
active: Potency [1] 16.4 µM
inactive: max response [2] -33.8% | Potency [9] | Potency [4] | Potency [5] | Potency [6] | Potency [8] | Potency [10]

CCC(=C(c1ccc(OCCN2CCCC2)cc1)c1ccc(OCCN2CCCC2)cc1)c1ccccc1
active: Potency [1] 8.2 µM
inactive: max response [2] -11% | Potency [9] | Potency [4] | Potency [5] | Potency [6] | Potency [7] | Potency [12] | Potency [8]

COc1cccc(-c2cn(-c3ccc(CCN4CCC(O)CC4)cc3)c3ncnc(N)c23)c1
active: Potency [1] 8.2 µM | Potency [2] 5.17 µM | Potency [3] 1.3 µM | Potency [4] 14.1 µM | Potency [10] 28.2 µM

COc1ccc(-c2ccc3c(N4CCOCC4C)nc(N4CCOCC4C)nc3n2)cc1CO (stereo unspecified)
active: Potency [1] 0.146 µM | Potency [2] 2.91 µM | Potency [3] 0.231 µM | Potency [6] 0.282 µM | Potency [12] 0.316 µM
inactive: Potency [8]

COC1CCN(c2cccc(-c3cc(NC(C)=O)nc(-n4nc(C)cc4C)n3)n2)CC1
inactive: max response [2] -6.53% | Potency [9] | Potency [4] | Potency [5] | Potency [6] | Potency [7] | Potency [12] | Potency [8] | Potency [10]
active: Potency [1] 9.2 µM

O=C(Nc1ccc(-c2ccnc(Nc3ccc(N4CCOCC4)cc3)n2)cc1)C1CCCN1 (stereo unspecified)
inactive: outcome [2] | outcome [11] | Potency [9] | Potency [4] | Potency [5] | Potency [6] | Potency [7] | Potency [12] | Potency [8] | Potency [10]
active: Potency [1] 6.51 µM

C=C[C@@]1(C)C=C2C(=O)C(O)=C3[C@](C)(C(=O)O)CC[C@@H]4C[C@]34[C@]2(O)C(=O)C1
active: Potency [1] 1.8 µM | Potency [2] 10.1 µM | Potency [3] 3.6 µM | Potency [6] 10 µM | Potency [12] 11.2 µM
inactive: Potency [7]

CC(C)(C[C@@](O)(Cc1cc2ccncc2[nH]1)C(F)(F)F)c1cc(F)ccc1O
inactive: max response [2] -2.9% | Potency [9] | Potency [5] | Potency [6] | Potency [7] | Potency [8] | Potency [10]
active: Potency [1] 11.6 µM

COc1ccc(CCc2nc3c(C)c(-c4c(C)noc4C)c(C)cc3n2CCN2CCOCC2)cc1
active: Potency [1] 23.1 µM
inactive: max response [2] -20.3% | max response [3] -12.8% | Potency [7] | Potency [10]

COc1cc(/C=C2\CCCN([C@@H](C)c3ccc(F)cc3)C2=O)ccc1-n1cnc(C)c1
inactive: max response [2] 3.5% | max response [3] -4.02% | Potency [4] | Potency [5] | Potency [7] | Potency [8] | Potency [10]
active: Potency [1] 13 µM

Cc1cc(NC(=O)c2cccc(NC(=O)/C=C/CN(C)C)c2)ccc1Nc1nccc(-c2cccnc2)n1
inactive: Potency [6] | Potency [7] | Potency [8] | Potency [10]
active: Potency [1] 9.2 µM | Potency [2] 8.2 µM | Potency [3] 18.4 µM

O=C(CN1C2=NCCN2c2ccccc21)c1ccc(-c2ccccc2)cc1
inactive: Potency [9] | Potency [6] | Potency [7] | Potency [12] | Potency [8]
active: Potency [1] 18.4 µM | Potency [2] 16.4 µM
